HPGD inh – HPGD (human) dehydrogenase inhibition | purified HPGD, NADH fluorescence kinetic, PGE2 substrate | Potency, µM, hits mostly inhibitors | 150,000 compounds, 4.3% hits
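NADH formation kinetics: reaction with 30 uM PGE2 and 1 mM NAD+ (final), 20 nM enzyme, Tris-HCl pH 8 with Tween 20, after 15 min compound preincubation at room temperature. Fluorescence change, last versus first of five reads.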
ALDH1A1 inh – blocks purified human ALDH1A1 activity. P00352. Purified ALDH1A1, NADH fluorescence, propionaldehyde substrate. Potency, µM (doses to about 75.3 µM), actives largely listed as inhibitors. 220,000 compounds, 7.3% hits. AID 1030
Target sequence (P00352 whole entry, looked up): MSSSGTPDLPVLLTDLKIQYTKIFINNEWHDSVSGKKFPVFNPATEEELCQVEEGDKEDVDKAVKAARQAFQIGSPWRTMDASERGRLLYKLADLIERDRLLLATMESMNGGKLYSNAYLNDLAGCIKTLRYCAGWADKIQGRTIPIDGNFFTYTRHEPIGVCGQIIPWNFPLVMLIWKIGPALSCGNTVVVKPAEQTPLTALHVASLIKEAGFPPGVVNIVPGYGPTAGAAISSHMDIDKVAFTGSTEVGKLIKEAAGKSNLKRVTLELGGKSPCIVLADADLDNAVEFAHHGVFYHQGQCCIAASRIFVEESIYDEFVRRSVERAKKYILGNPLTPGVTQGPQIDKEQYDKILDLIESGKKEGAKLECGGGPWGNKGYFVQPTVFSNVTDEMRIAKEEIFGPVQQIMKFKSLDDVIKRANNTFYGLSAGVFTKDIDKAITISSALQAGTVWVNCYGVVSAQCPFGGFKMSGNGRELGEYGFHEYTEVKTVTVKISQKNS
PNC inhibitor – inhibitors of perinucleolar compartment assembly; PC3M PTB-GFP, PNC prevalence imaging, 16 h; active compounds read low; activity change (PNC), negative = inhibition, % at 10 µM; 140,000 compounds, 3.1% hits; AID 2417;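 active = readout at or below -70, meaning at least 70% loss of cells showing the perinucleolar compartment, a nuclear body marking cancer cells; inconclusive = readout between -30 and a set limit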
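Compounds are pinned in duplicate onto adhered PC3M cells stably expressing GFP-tagged PTB and incubated 16 h at 37 C. Cells are then fixed, nuclei stained with Hoechst, and PNC-positive cells counted.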
Hits are given with their value; – = inactive; ? = inconclusive; · = not tested or not shown; ! = not active in a repeat; [ ] = remark or other dose. In the library only some 11% were active in any assay of this set; here they are far more common. Unless noted, calls follow the shape of the dose curve; as a rule, active = well fitted inhibition curve with a large enough effect (not every such curve was filed as active); inconclusive = small, poorly fitted or top-dose-only effect, or another doubt; inactive = no such curve, though single readings can be large or run the other way.

SMILES | HPGD inh | ALDH1A1 inh | PNC inhibitor
CC(C)c1ccc(C(=O)N2CCCN(C(=O)c3ccc(C(C)C)cc3)CC2)cc1 | – | 7.9µM | ?
C=CCC1C=C(C)CC(CC=C)N1 (centres undefined) | · | – | ·
Cc1cc(NC(=O)c2cccc(S(=O)(=O)N3CCCC3)c2)no1 | – | 35µM | ?
CC1Cc2ccccc2N1C(=O)CNCCCN(C)C (centres undefined) | – | – | ?
O=C(CSc1nnc(-c2cccnc2)s1)Nc1ccc(C(=O)O)cc1 | – | ? | ?
CCN(CC)CCNC(=O)c1cccc(NC(=O)C(=O)c2ccccc2NC(C)=O)c1 | · | – | ·
COCCn1c(SCC(=O)Nc2nnc(C)s2)nnc1-c1c[nH]c2ccccc12 | – | – | –
CC(CCc1ccccc1)NC(=O)COC(=O)c1cccc2ccccc12 (centres undefined) | ? | ? | –
CCn1c(SCC(=O)c2ccccc2)nc2ccccc2c1=O | · | 15.8µM | ·
CCC(CC)C(=O)Nc1nnc(-c2cccs2)s1 | ? | ? | –
Cc1cc(C)nc(NS(=O)(=O)c2ccc(N=Cc3c(C)[nH]n(-c4ccccc4)c3=O)cc2)n1 | – | – | –
c1ccc(CSc2ccc(-c3cccnc3)nn2)cc1 | · | – | ·
CCOC(=O)C1(Cc2cccc(OC)c2)CCN(Cc2cccnc2)CC1 | · | – | ·
Cc1ccccc1Nc1nc(N)nc(CN2CCN(C(=O)c3ccccc3)CC2)n1 | · | – | ·
CC(=O)c1cccc(-n2nnnc2SCC(=O)Nc2ccccc2N2CCCCC2)c1 | – | – | -106
CCCc1ccc(/C=C2\C(=O)c3ccccc3C(O)=C2C(=O)OCC)cc1 | 4.47µM | ? | ?
O=NN(Cc1ccc(Cl)cc1)[C@@H](C(=O)O)c1ccccc1 | – | –[13.5 µM] | ·
CC(=O)N1CCC2(CCN(Cc3nccs3)CC2)CC1 | – | – | ·
CCCCNc1nc(C)nc2c1nc(-c1ccccc1)n2C1CCN(Cc2ccccc2)C1 (centres undefined) | – | ? | ·
Cc1cc(C)n(NC(=S)NC2CCCCC2)c(=O)c1C#N | · | – | ·
C[N+](C)(C)c1ncnc2c1ncn2[C@@H]1CCCCO1 | – | –[13.5 µM] | ·
COCCNC(=O)c1cc(Br)ccc1Cl | 22µM | – | –
O=C(Oc1ccc2ccc(=O)oc2c1)c1cccs1 | – | ? | –
COc1cccc(C2C(C(=O)c3cccs3)=C(O)C(=O)N2CCCn2ccnc2)c1OC (centres undefined) | – | ? | -96.5
CC(=O)N[C@H](c1ccccc1)[C@@]1(C)C[C@@H]1[C@@H](C)C(=O)Nc1ccc2ccccc2c1 | – | ? | ·
SMILES | HPGD inh | ALDH1A1 inh | PNC inhibitor
Cc1ccc2nc3ccc(N4CCN(C)CC4)nn3c(=O)c2c1 | – | ? | –
NC(=O)NC(N)=O | – | – | ·
O=C(N/N=C\c1coc2ccccc2c1=O)c1ccco1 | · | 1.6µM | ·
CC(C)CCNC(=S)Nc1ccccn1 | – | 6.31µM | ?
COCCCN1C(=O)/C(=C/c2ccc(CNS(=O)(=O)c3ccccc3)o2)C(C(=O)OC)=C1C | · | 35µM | ·
CCOC(=O)N1CCC(NC(=O)CCN2C(=O)C3C4C=CC(C4)C3C2=O)CC1 (centres undefined) | – | – | -101
CC(C)c1c(Cl)c(O)c(-c2ccccc2)c(=O)n1-c1ccc(F)cc1 | – | ? | –
Clc1ccc(CSCc2ccc(Cl)cc2Cl)c(Cl)c1 | – | –[13.5 µM] | ·
C/C(Cl)=C/Cn1c(SCC(C)C)nc2c1c(=O)[nH]c(=O)n2C | – | ? | –
O=C(O)C[C@H]1OCC=C2C[N@@+]3([O-])CC[C@]45c6ccccc6N[C@@H]4[C@@H]1[C@H]2C[C@H]53 | – | –[13.5 µM] | ·
O=C(Nc1ccc(Cl)cc1Cl)NC1CCCC1 | · | – | ·
O=C1CC(NNc2ccccc2)C(=O)N1c1ccccc1 (centres undefined) | – | 18µM | –
Cc1ccc(C(C2=C(O)CC(C)(C)CC2=O)C2C(=O)CC(C)(C)CC2=O)o1 (centres undefined) | 3.5µM | 14µM | ?
Cc1ccc(Cl)c2c1NC(=O)C2(O)CC(=O)c1ccc(F)cc1 (centres undefined) | – | – | –
COc1cccc(CNCCO)c1OCc1ccc(Cl)cc1 | · | – | ·
O=C(NCc1cccs1)C1CCCN(S(=O)(=O)c2cccc3cccnc23)C1 (centres undefined) | – | – | –
CC1=NN(c2ccccc2)C(=O)/C1=C\c1ccc(Oc2ccc([N+](=O)[O-])cc2[N+](=O)[O-])cc1 | 8.9µM | 8.9µM | ?
Cc1ccc(S(=O)(=O)N(CC#N)CC#N)cc1 | · | – | ·
COc1ccccc1Cn1cccc1C=O | · | 14.1µM | ·
COc1ccc(Cl)cc1C(=O)CSc1nnnn1C1CCCC1 | · | 2µM | –
O=C(O)c1ccc(O)cc1O | – | – | ·
O=C(O)CNC(=S)N(Cc1cccs1)C1CCCCC1 | – | – | –
CCCn1c(CCC(=O)Nc2ccccc2Cc2ccccc2)nc2cc(S(=O)(=O)N3CCOCC3)ccc21 | – | ? | –
Cc1ccc(NC(=O)Cn2nc(C)c(S(=O)(=O)N(C)C)c2C)cc1 | · | – | ·
O=C(CSc1nnc(-c2ccccc2)c(-c2ccccc2)n1)Nc1ccc(Br)cn1 | – | – | –
SMILES | HPGD inh | ALDH1A1 inh | PNC inhibitor
COc1ccc(NC(=O)CCSc2nnnn2C)cc1 | · | – | ·
COCc1nnc(NS(=O)(=O)c2ccccc2)s1 | – | ? | –
C/C=C/c1ccc(OCC(=O)O)c(OC)c1 | · | – | ·
CCOC(=O)N=Nc1c(O)n(CC)c2ccccc12 | – | – | –
COCC(=O)N1CCC2(CC1)CCN(C(=O)Nc1cccc(C#N)c1)CC2 | – | – | ·
N#CC(=C=[N-])c1nc2ccccc2nc1-[n+]1cccc(NC(=O)c2ccccc2)c1 | · | 14.1µM! | ·
CCOc1cccc(SCc2noc(C(=O)NCC3CCCO3)c2C(=O)O)c1 (centres undefined) | – | – | –
COc1ccc(N2CCN(C3CC(=O)N(C)C3=O)CC2)cc1 (centres undefined) | – | – | –
O=C(O)c1ccc2c(c1)C(=O)/C(=C/c1ccccc1)C2=O | 13µM | – | –
CCCN(CCC)S(=O)(=O)c1ccc(NS(=O)(=O)c2ccc(F)cc2)cc1 | · | – | –
COC(=O)CC(c1ccc(C(C)C)cc1)n1cccc1 (centres undefined) | · | – | ·
CC1CCCCN1C(=O)CSc1nc(N)cc(=O)[nH]1 (centres undefined) | – | – | –
COc1ccc(-c2[nH]ncc2/C=C(/C#N)C(=O)NC2CCCCCC2)cc1 | ? | ? | –
O=C1N=c2ccccc2=C1c1sc(=S)n(-c2ccc(O)cc2)c1O | · | – | ·
COc1ccc(COC(=O)N/N=C2/C[C@@H](O)[C@@H](O)[C@@H]3[C@@H]4C(=O)N(Cc5ccc6c(c5)OCO6)C(=O)[C@H]4CC[C@H]23)cc1 | · | –[13.5 µM] | ·
O=c1oc2ccccc2c(N2CCCCC2)c1CN1CCCCC1 | – | 14µM | –
O=C(NNC(=O)C1CC1c1ccccc1)Nc1ccccc1 (centres undefined) | – | – | –

Source: PubChem BioAssay
